Results on four compounds are retold here after PubChem BioAssay AID2283123 (EPA ToxCast).

Inconclusive results are not listed. Calls of active or inactive are those of the source. How the source made its calls: active means hit-call score of the fitted dose curve at least 0.9, where 1 is the maximum; inconclusive means response in the unintended direction; inactive means score below 0.9.

rat CYP2E1, Cyp2e1 (gene 25086), sequence (P05182 whole entry, looked up): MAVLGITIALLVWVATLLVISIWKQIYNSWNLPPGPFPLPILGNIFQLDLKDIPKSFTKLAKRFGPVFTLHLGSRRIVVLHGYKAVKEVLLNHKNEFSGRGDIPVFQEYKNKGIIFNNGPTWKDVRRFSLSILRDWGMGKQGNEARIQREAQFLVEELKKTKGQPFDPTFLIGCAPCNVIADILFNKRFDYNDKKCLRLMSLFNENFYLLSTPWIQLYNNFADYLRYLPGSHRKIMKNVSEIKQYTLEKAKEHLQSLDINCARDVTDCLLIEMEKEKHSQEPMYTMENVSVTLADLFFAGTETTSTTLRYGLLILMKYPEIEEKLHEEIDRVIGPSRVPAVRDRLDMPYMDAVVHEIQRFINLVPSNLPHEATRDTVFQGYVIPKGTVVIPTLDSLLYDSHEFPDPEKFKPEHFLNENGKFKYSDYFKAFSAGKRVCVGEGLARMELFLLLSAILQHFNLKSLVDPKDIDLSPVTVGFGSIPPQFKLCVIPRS

The assay deals with rat CYP2E1, Cyp2e1 (gene 25086) (UniProt P05182). Briefly: NVS_ADME_rCYP2E1: NovaScreen (NVS) CYP450-related Enzyme Activity (ADME) Assay for rat CYP2E1. How it is done:
NVS_ADME_rCYP2E1 is a biochemical, single-readout assay that uses extracted gene-proteins in a cell-free assay. Measurements were taken 1 hour after chemical dosing in a 96-well plate.NVS_ADME_rCYP2E1 is one of one assay component(s) measured or calculated from the NVS_ADME_rCYP2E1 assay. It is designed to make measurements of enzyme activity, a form of enzyme reporter, as detected with fluorescence intensity signals by Fluorescence technology.Data from the assay component NVS_ADME_rCYP2E1 was analyzed into 1 assay endpoint. This assay endpoint, NVS_ADME_rCYP2E1, was analyzed in the positive analysis fitting direction relative to Acetonitrile as the negative control and baseline of activity. Using a type of enzyme reporter, loss-of-signal activity can be used to understand changes in the enzymatic activity as they relate to the gene Cyp2e1. Furthermore, this assay endpoint can be referred to as a primary readout, because this assay has produced multiple assay endpoints where this one serves a enzymatic activity function. To generalize the intended target to other relatable targets, this assay endpoint is annotated to the cyp intended target family, where the subfamily is xenobiotic metabolism.
Binding assays used specific radioligands (tritiated, iodinated) with non-radioactive competitive displacement ligands in agonist or antagonist protocols (as indicated) and various reference compounds and inhibitors to titrate specific binding to receptors and transporters. Most enzyme assays (CYPs, kinases, phosphatases, proteases, HDACs) used recombinant protein and specific substrates (fluorescence mostly, some colorimetric and radioactive) and inhibitors, followed by a biochemical separation of substrate and product. All assays for the biochemical HTS were initially run in duplicate at a single concentration (10 uM for CYP450 assays and 25 uM for all others). Assay-chemical combinations meeting a pre-defined threshold (e.g., 30% inhibition and other criteria defined below) were then run in singleton concentration-response format with maximum concentration of 20 uM for CYPs and 50 uM for all others. Each assay was run with positive and negative controls, and concurrent controls on every plate. The follow-up (secondary) screen tested active chemical-pairs in concentration series, as well as a few additional assays not tested in the primary screen, some selected negative inactives, and several cases re-run in the concentration series for confirmatory purposes.
As to `S=C(S)NCCNC(=S)S.[Mn+2].[S-]C([S-])=NCCN=C([S-])[S-].[Zn+2]`, the compound was classed as inactive. Still for that read-out and setting: in the case of `S=C([S-])NCCNC(=S)[S-].[Mn+2]` it was “inactive”. Consider `C#CCOC(=O)[C@@H](C)Oc1ccc(Oc2ncc(Cl)cc2F)cc1`, for which the AC50 was 1.6 µM (active). The same measure, in the same setting: the figure for `N#CSCSc1nc2ccccc2s1` is 10 µM (active).

Usually AC50 stands for the concentration at which the activity in the assay is half-maximal.
